This note sets out measurements from PubChem BioAssay AID540336 (Broad Institute, 2011).

Structures are written as SMILES. In all, about 330,000 compounds went through this assay and about 520 (0.16%) were called active.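 The calls were made as follows: active = inhibition of at least 50% in every replicate; inconclusive = best replicate reaches 50% inhibition but some replicates fall short; inactive = the rest.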 For the sample, actives were picked, then their nearest neighbours and some compounds at random.

For this test, the target named is Histone acetyltransferase RTT109 (Candida albicans (strain SC5314 / ATCC MYA-2876)) (UniProt Q5AAJ8). As to the kind of experiment: inhibitors of C. albicans Rtt109/Vps75 HAT, primary screen, biochemical, ThioGlo CoA-SH fluorescence, plate reader (AID 540336). To be noted: purified Rtt109/Vps75, ThioGlo CoA-SH fluorescence, 4 h; at 34.9 µM; hits give high values.
Histone acetyltransferase RTT109 (Candida albicans (strain SC5314 / ATCC MYA-2876)), sequence (Q5AAJ8 whole entry, looked up): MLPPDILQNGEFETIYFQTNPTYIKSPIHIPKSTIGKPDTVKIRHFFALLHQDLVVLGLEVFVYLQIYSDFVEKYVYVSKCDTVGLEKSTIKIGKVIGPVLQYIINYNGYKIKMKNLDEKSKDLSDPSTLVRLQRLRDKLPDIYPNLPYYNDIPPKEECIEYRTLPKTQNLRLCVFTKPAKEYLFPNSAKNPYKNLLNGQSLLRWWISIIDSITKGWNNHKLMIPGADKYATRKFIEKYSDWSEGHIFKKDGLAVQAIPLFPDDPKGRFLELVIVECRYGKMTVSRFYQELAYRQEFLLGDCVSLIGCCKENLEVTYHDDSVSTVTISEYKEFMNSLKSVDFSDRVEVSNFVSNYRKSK
On to `COc1ccc(-c2ccc3c(c2)[C@@H]2C[C@H](N(C)S(=O)(=O)c4ccccc4)[C@H]([C@H](C)O)C(=O)N2CC3)cc1`, for which the inhibition was -7.44% (inactive).
Turning to `OCC1(CO)CC2(C1)CC(CO)(CO)C2`, the inhibition is -0.212% (inactive).
With `C=CCOC(=O)N1CCC2CC1c1cc(-c3ccc(OC)cc3)ccc12` (stereo not given), the inhibition was -3.1% (inactive).
Consider `Cc1cccc(CC2(O)C(=O)Nc3ccccc32)n1` (stereo not given), for which the inhibition is -2.36% (inactive).
For the compound `O=[N+]([O-])c1cc2ccccc2nc1-c1ccccc1`, the inhibition was 2.85% (inactive).
For the compound `COc1cccc(-c2ccc(C#N)c(SCC(=O)NCCc3ccc(Cl)cc3)n2)c1`, the inhibition was 58.6% (active).
With `CC(=O)Nc1c2c(nn1-c1cccc(C)c1)CSC2`, the inhibition is -4.46% (inactive).
Take `Cn1cc(C2OC(=O)c3ccccc32)c2ccccc21` (stereo not given): the inhibition was 0.802% (inactive).
On to `COc1ccc(Cn2cc(CN3CCS(=O)(=O)N(Cc4ccc(-c5cccc(Cl)c5)cc4)C(C)C3=O)nn2)cc1` (stereo not given), for which the inhibition is 11.2% (inactive).
Take `O=[N+]([O-])c1ccc(N=NNc2ccc([N+](=O)[O-])cc2)cc1`: the inhibition was 2.16% (inactive).
Turning to `CCCN(C(=O)COC(=O)CNS(=O)(=O)c1ccc(NC(C)=O)cc1)C1CCS(=O)(=O)C1` (stereo not given), the inhibition was 2.12% (inactive).
On to `N#Cc1c(NC(=O)C2CC(Cl)=CCC2C(=O)O)sc2c1CCCCC2` (stereo not given), for which the inhibition was -0.566% (inactive).
Take `Cc1cc(C)c2c(NC(=O)C3CC3)nn(C)c2n1`: the inhibition is -4.52% (inactive).
`O=C(CCN1C(=O)/C(=C/c2cccs2)SC1=S)NNC(=O)c1cccc(O)c1`: the inhibition is 2.35% (inactive).
The same measure for `COc1ccc(C(=O)N(C)Cc2ccc(OC)c(OC)c2OC)cc1S(=O)(=O)N1CCOCC1`: 1.9% (inactive); for `CCn1c(SCC(=O)Nc2ccc(Br)cc2)nc2sc3c(c2c1=O)CCN(C)C3`: 51.8% (active); for `CCN(CC)CCOc1ccc2c(c1)C(=NNC(=O)c1ccccn1)c1cc(OCCN(CC)CC)ccc1-2`: 72.5% (active).
The same measure for `CCOc1cc(C=NNC(=O)CCCC(=O)NN=Cc2ccc(O)c(OCC)c2)ccc1O`: 3.06% (inactive).
The same measure for `Cc1cccc(C=CC(=O)c2ccc(Cl)cc2)c1`: -3.33% (inactive); for `COc1ccc(C(CNC(=O)c2cc(S(=O)(=O)Nc3cccc(C)c3)ccc2C)N2CCCC2)cc1` (stereo not given): 22.1% (inactive); for `Nc1cc2c(cc1Br)-c1ccc(F)cc1C2=O`: -11.8% (inactive).
As for `CCCCc1nnc(NC(=O)CSc2nc(C)cc(=O)[nH]2)s1`, the inhibition was -0.892% (inactive).
On to `CC(C(=O)NC1CCS(=O)(=O)C1)N1C(=O)/C(=C/c2ccc(Cl)cc2)SC1=S` (stereo not given), for which the inhibition was 180% (active).
The same measure for `C=CCN1C=C(C(=O)c2ccccc2)C(=O)CC1`: 9.46% (inactive).
In the case of `CCSc1nc2sc3c(c2c(=O)n1-c1ccc(C)cc1)CCN(C)C3`, the inhibition is 8.04% (inactive).
The same measure for `CCOC(=O)Cc1csc(NC(=O)CSc2nc(C)cc(=O)[nH]2)n1`: 66.2% (active); for `CC(=NNC(=S)N1CCCCCC1)c1ccccn1`: 16.2% (inactive); for `COc1cc(OC)c(C(=O)NNC(=O)c2ccc(NS(=O)(=O)c3cccs3)cc2)cc1OC`: -0.841% (inactive).
As for `CCN(CC)CCCC(C)n1c2nc(=O)[nH]c(=O)c-2nc2cc(Cl)ccc21` (stereo not given), the inhibition was 1.9% (inactive).
`O=C(CC(=O)c1cccnc1)c1ccccc1`: the inhibition was 5.8% (inactive).
The same measure for `O=C(NCC(=O)N1CCCC(C(F)(F)F)C1)c1ccccc1F` (stereo not given): -12.6% (inactive); for `Cc1c(CCOC(=O)c2cc([N+](=O)[O-])ccc2Cl)sc[n+]1CCCCS(=O)(=O)[O-]`: 12.5% (inactive).
The same measure for `NC(=O)c1ncn([C@@H]2O[C@H](CNCc3cnc(N4CCOCC4)s3)[C@@H](O)[C@H]2O)n1`: 0.868% (inactive); for `COc1ccc2c(c1)C(=O)CC(c1ccccc1)O2` (stereo not given): -1.45% (inactive).
Take `CCOc1ccc(-n2c(SCC(=O)Nc3ccc(OC)cc3)nc3sc4c(c3c2=O)CCN(C)C4)cc1`: the inhibition is 11.2% (inactive).
As to `CC(=O)OC1CCC2(C)C(=CCC3C4CC(=O)N(O)C(=O)C4(C)CCC32)C1` (stereo not given), the inhibition is 1.39% (inactive).
For the compound `COC(=O)c1c(NC(=O)C2CC(C)=C(C)CC2C(=O)O)sc2c1CCCCC2` (stereo not given), the inhibition was 56.5% (active).
Consider `CCOc1ccc(-n2c(SCC(=O)OC)nc3sc4c(c3c2=O)CCN(C)C4)cc1`, for which the inhibition was -6.79% (inactive).
As to `CCNC(=S)NCC`, the inhibition is 3.05% (inactive).
Regarding `NC(=O)C1CCN(C(=O)c2cc(S(=O)(=O)N3CCN(c4ccccc4)CC3)ccc2Cl)CC1`, the inhibition is -0.602% (inactive).
On to `Cc1ccc(SC(CC(=O)c2ccc(C(C)(C)C)cc2)C(=O)O)cc1` (stereo not given), for which the inhibition was 142% (active).
Take `CC(C)(C)S(=O)(=O)N1Cc2cc(CO)cc(CCO)c2[C@H]1CCO`: the inhibition is -3.04% (inactive).
In the case of `CN(CCc1ccccc1)C(=O)c1cccc(NC(=O)Cc2cccc(NC(=O)C3CCCN(C(=O)CCc4ccccc4)C3)c2)c1` (stereo not given), the inhibition is 10.3% (inactive).
The same measure for `O=C1/C(=C\c2ccc([N+](=O)[O-])cc2)CS(=O)(=O)C/C1=C/c1ccc([N+](=O)[O-])cc1`: -5.87% (inactive); for `COc1ccccc1NC(=S)NC(=O)C(C)C`: -8.37% (inactive); for `O=C(c1cccnc1)N(Cc1ccccc1)C(=O)c1cccnc1`: 7.15% (inactive).
As to `C/C(=N\NC(=O)Cc1ccc(Cl)cc1)c1ccccn1`, the inhibition is 1.88% (inactive).
Turning to `O=C(OCCOc1ccccc1F)c1cc(S(=O)(=O)N2CCOCC2)ccc1F`, the inhibition was -4.81% (inactive).
Consider `Cc1c[n+]([O-])ccc1[N+](=O)[O-]`, for which the inhibition is -8.76% (inactive).
The result for `O=C(CNC(=O)c1ccccc1F)OCC(=O)c1c[nH]c2ccccc12` reads 3.64% (inactive).
`O=C(O)C(=Cc1ccccc1[N+](=O)[O-])c1ccccc1`: the inhibition is -1.92% (inactive).
With `CC(=O)OC1CCC2C3CCC4=C(CC(F)C(=O)C4)C3CCC12C` (stereo not given), the inhibition was -7.91% (inactive).
For `CC1CN(Cc2ccco2)C(=S)N(c2ccccc2)C1=O` (stereo not given), the inhibition was 3.62% (inactive).
On to `COc1ccc(CNCCCn2cnc3c(OCc4ccccc4)ncnc32)cc1`, for which the inhibition is -0.493% (inactive).
As for `COc1ccc(CCNC(=O)CSc2nc(-c3ccc(OC)c(OC)c3)ccc2C#N)cc1`, the inhibition is 0.0988% (inactive).
